The list is not random: actives were taken first. Their share in the collection is about 9.5%.
RE007 growth inh – qHTS Assay for Inhibitors of the HIV-1 protein Vpr. S. pombe RE007 Vpr strain, BacTiter-Glo ATP luminescence, 24 h. AID 651644, 2012. Potency, µM (titrated, usually from 92.2 µM), inactives show at the highest dose activity change, negative = less growth, hits mostly inhibitors. 360,000 tested, 0.21% active; active = well fitted falling curve with a large enough effect; inconclusive = small, poorly fitted or top-dose-only effect; inactive = no such curve, though single readings can be large or run the other way; also: % is scaled to controls: 0 for no effect and ±100 for the full control effect; nearly all actives have a fitted effect of over 50% in size
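Fission yeast RE007 carrying one integrated HIV-1 vpr copy, seeded at OD 0.01 in PMG+AL medium with 23 nL pinned compound. Grown 24 h at 30 degrees; viability read by BacTiter-Glo luminescence after 5 min.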
NS1 inh – qHTS Assay for Inhibitors of Influenza NS1 Protein Function; Potency, µM (top dose mostly 46.1 µM), inactives show at the top dose activity, positive = more growth; 270,000 tested, 0.4% active; AID 2326, 2010; calls by dose curve; also: actives are rising curves; nearly all actives have a fitted effect of over 50% in size
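Read-out: OD600 growth recovery of NS1-expressing budding yeast. Cells grown overnight at 30C in -URA glucose medium, washed, resuspended and diluted 1:100 in 2% galactose assay medium, pH 6.0. Same strain lacking NS1 served as positive control.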
SARS PLpro yeast – qHTS of Yeast-based Assay for SARS-CoV PLP | AID 485353, 2010 | 330,000 tested, 0.19% active | Potency, µM (top dose mostly 32.9 µM), inactives show at the top dose activity, positive = growth rescue, actives largely listed as activators | S. cerevisiae expressing SARS-CoV PLpro, growth rescue; calls by dose curve; also: 0% is about no effect; nearly all actives have a fitted effect of over 55% in size
Pf growth 96h – Primary qHTS for delayed death inhibitors of the malarial parasite plastid, 96 hour incubation | 320,000 tested, 6.9% active | Potency, µM (doses to about 28.7 µM), for inactives: at the top dose activity change, negative = inhibition, actives largely listed as inhibitors | P. falciparum luciferase reporter growth, 96 h; also: % is scaled to controls: 0 for no effect and ±100 for the full control effect
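Parasite growth measured via integrated firefly luciferase reporter in P. falciparum. Infected erythrocytes at 2% hematocrit, 0.05% parasitemia final were treated 96 hours at 37 C under 5% CO2, and luminescence was read.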
Pf growth 48h – Primary qHTS for delayed death inhibitors of the malarial parasite plastid, 48 hour incubation; P. falciparum luciferase growth in erythrocytes, 48 h; Potency, µM (titrated, usually from 28.7 µM), without a hit: at the highest dose activity change, negative = inhibition, most hits filed as inhibitors; 310,000 tested, 5.9% active; also: % is scaled to controls: 0 for no effect and ±100 for the full control effect
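Growth was read as firefly luciferase luminescence after a 48 h, 37 C, 5% CO2 exposure of compounds to reporter-bearing P. falciparum cultures (0.1% parasitemia, 2% hematocrit final) in Albumax-supplemented RPMI 1640.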
The depositor's hits bear a star; u = inconclusive; x = no result given; ! = a repeat was not active; [ ] = another dose, or the depositor's remark. Unless noted, calls follow the shape of the dose curve; as a rule, active = well fitted inhibition curve with a large enough effect; inconclusive = small, poorly fitted or top-dose-only effect, or another doubt; inactive = no such curve, though single readings can be large or run the other way. Potency is read from the fitted curve at half-maximal effect.

SMILES	RE007 growth inh	NS1 inh	SARS PLpro yeast	Pf growth 96h	Pf growth 48h
CC1Cc2nc(SCC(=O)NCC3CCCO3)n(-c3ccc(F)cc3)c(=O)c2S1 (stereo unspecified)	-6.4%	-8.0%	-3.4%	3.7µM*	8.28µM*
Cc1ccc(CNC(=O)CNC(=O)c2ccc(C(C)(C)C)cc2)n1C	-24.2%	x	2.1%	x	x
CC(=O)c1cccc(NC(=O)CN(C)S(=O)(=O)c2ccc3c(c2)CCC(=O)N3)c1	-4.4%	0.8%	-7.6%	u	1.5%
Oc1ccccc1CN1CCCC(N2CCN(c3cccc(C(F)(F)F)c3)CC2)C1 (stereo unspecified)	-8.2%	-18.4%	-5.4%	147.6%	1.47µM*
CCN(CC)CCOc1ccccc1OC	0.5%	0.4%	-0.1%	3.1%	3.7%
COCCCNC(=O)c1c(N)n(Cc2ccco2)c2nc3ccccc3nc12	-7.4%	3.1%	-1.0%	u	u
CCOc1ccc(NS(=O)(=O)c2ccc(C(=O)NCC3(N(C)C)CCCCC3)cc2)cc1	-0.2%	x	-2.2%	9.28µM*	8.28µM*
Cc1ccc(NC(=O)C2CCN(S(=O)(=O)c3c(C)noc3/C=C/c3ccco3)CC2)nc1	-5.8%	16.8%	-4.7%	u	-11.3%
CCN(CC)C(=O)CNc1ccc(C(F)(F)F)cc1[N+](=O)[O-]	-1.6%	12.3%	-17.5%	u	7.7%
CCC1CCCCN1C(=O)COC(=O)c1cc2ccccc2cc1O (stereo unspecified)	u	-40.3%	-4.8%	-8.1%	x
COc1ccccc1C(CCN(Cc1cccs1)C(C)=O)c1ccco1 (stereo unspecified)	-0.6%	-66.5%	-6.4%	13.1µM*	7.38µM*
Cc1cccnc1-n1c(CCN2C(=O)c3ccccc3C2=O)nc2ccccc2c1=O	1.2%	-8.7%	11.3%	3.29µM*	u
O=C(Cn1ncc2c([nH]c3ccccc32)c1=O)N1CCN(c2ccccn2)CC1	-7.8%	14.1%	-1.3%	1.31µM*	-13.6%
OC(CN(Cc1ccccc1)Cc1ccccc1)c1ccccc1 (stereo unspecified)	-5.3%	x	x	x	x
CC(=O)OCC(=O)[C@@]12OC3(CCCC3)O[C@@H]1C[C@H]1[C@@H]3CCC4=CC(=O)C=C[C@]4(C)[C@@]3(F)[C@@H](O)C[C@@]12C	-0.5%	-14.8%	-23.7%	10.4µM*	11.7µM*
CCOC(=O)N1CCN(C(=O)c2ccc(Cn3c(=S)[nH]c4cc(OCC)c(OCC)cc4c3=O)cc2)CC1	1.9%	x	1.6%	34.6%	u
CC(Oc1cc(F)ccc1[N+](=O)[O-])C(=O)N(C)CC(=O)Nc1ccccc1C(F)(F)F (stereo unspecified)	19.7%	5.4%	-1.2%	-5.5%	-4.8%
O=C(Nc1cccc(OC(F)(F)F)c1)c1ccc(-c2cccnc2)c2ccoc12	8.5%	x	x	x	x
CN(C)CCCN(C(=O)c1ccc(S(=O)(=O)N2CCc3ccccc32)cc1)c1nc2ccc(F)cc2s1	11.8%	8.7%	4.7%	u	u
CCCNC(=O)c1ccccc1NC(=O)c1ccccc1N(C)S(=O)(=O)c1ccc(C)cc1	4.6%	1.9%	7.7%	11.0%	8.28µM*
Cc1cn(-c2cc(NC(=O)c3ccc(C)c(NC(=O)c4cccc(-c5cn[nH]c(=O)c5)c4)c3)cc(C(F)(F)F)c2)cn1	-3.1%	1.5%	-0.7%	u	u
CC1=Nc2ccccc2/C1=C/c1c(O)[nH]c(=O)[nH]c1=O	20.3%	24.1%	10.9%	2.08µM*	3.4%
Oc1ccc(Cl)c2cccnc12	12.8%	x	x	12µM*	13.5µM*
CC1Cc2nc(SCC(=O)NCC3CCCO3)n(Cc3ccccc3)c(=O)c2S1 (stereo unspecified)	4.4%	-3.8%	0.5%	32.9%	14.7µM*
Cc1cc(Cl)ccc1NC(=O)/C=N/O	1.9%	u	-1.5%	2.5%	1.85µM*
SMILES	RE007 growth inh	NS1 inh	SARS PLpro yeast	Pf growth 96h	Pf growth 48h
CCc1cc2c(Sc3nc4ccccc4s3)ncnc2s1	-11.4%	-6.3%	0.4%	u	1.85µM*
Cn1c(N)c(C(=O)COC(=O)C2(c3ccccc3F)CCCC2)c(=O)n(C)c1=O	-10.6%	-8.9%	-1.0%	-18.5%	-26.4%
Cc1ccc(-c2nn(-c3ccccc3)cc2/C=N/NC(=O)c2ccc(Br)o2)cc1	12.3%	-8.9%	-2.3%	u	u
Cc1cc(OCC(=O)NNC(=O)c2ccncc2)cc(C)c1Cl	-0.5%	3.7%	5.1%	10.4µM*	u
CC1OC(OC2C(O)CC(OC3C(O)CC(OC4CCC5(C)C(CCC6C5CCC5(C)C(C7=CC(=O)OC7)CCC65O)C4)OC3C)OC2C)CC(O)C1O (stereo unspecified)	x	x	x	4.78µM*	15.1µM*
Cc1cc(F)ccc1S(=O)(=O)N1CCC2(CC1)OCCN2S(=O)(=O)c1cccs1	21.3%	x	-1.5%	u	u
CCOC(=O)c1ccc(N2C(=O)c3n[nH]c(C)c3C2c2ccc(OC)c(OC)c2)cc1 (stereo unspecified)	-4.3%	-12.6%	-5.5%	9.28µM*	u
CCCCN1CCN=C1N(C)C	-5.9%	x	0.8%	u	u
Cc1cc(S(=O)(=O)Nc2ccc(C(=O)NCC3(N4CCCCC4)CCCCC3)cc2)ccc1F	-10.6%	x	5.0%	13.1µM*	u
COC(=O)C1=C(c2cccc(OCc3ccccc3)c2)C[C@@H]2CC[C@H]1N2C(=O)NCCOc1ccccc1	-3.0%	x	0.9%	u	9.28µM*
CS(=O)(=O)Nc1ccc(Nc2c3ccccc3nc3ccccc23)cc1	x	-7.8%	x	x	x
Cc1cccc(NC(=O)c2c([N+](=O)[O-])cnn2C)c1	-4.6%	7.3%	3.0%	-29.4%	-2.3%
CCc1nnc(NC(=O)CSc2nnc3nc(C)cc(C)n23)s1	-13.5%	5.8%	3.0%	2.08µM*	-9.6%
CC1Cc2ccccc2N1Cc1cc(=O)n2ccsc2n1 (stereo unspecified)	-4.4%	13.3%	-13.3%	13.1µM*	u
Cn1c(N)c(C(=O)COC(=O)C2(c3ccc(Cl)cc3)CCCC2)c(=O)n(C)c1=O	u	-3.2%	0.9%	x	3.7µM*
COc1ccc(N2CCN(C(=O)c3cccc(N4C(=O)C5C6C=CC(C6)C5C4=O)c3)CC2)cc1 (stereo unspecified)	2.9%	12.3%	11.3%	60.6%	10.4µM*
O=C(COc1ccc(Br)cc1CNCCc1ccccc1)NCc1ccccc1	-7.3%	-3.4%	-0.7%	u	u
OC1CCN(c2cc(-c3ccccc3)nc3cc(-c4ccc(F)cc4)nn23)CC1	3.2%	-2.4%	-2.1%	20.3%	u
Cn1cccc1Cc1nnc(SCC(=O)Nc2ccc(F)cc2F)n1-c1ccc(F)cc1	-7.9%	-14.0%	-4.4%	45.3%	u
Oc1ccccc1-c1cc(C(F)(F)C(F)F)nc(-c2ccccc2)n1	7.8%	-5.3%	3.9%	60.5%	3.5%
Oc1c(Cl)cc(Cl)c2cccnc12	u	x	-21.9%	4.26µM*!	8.49µM*
